Assay results taken from PubChem BioAssay (NCATS).
Records with an inconclusive call do not appear. Unmarked numbers belong to inactive results. Calls come from the whole dose curve; as a rule, active = well fitted inhibition curve with a large enough effect; inconclusive = small, poorly fitted or top-dose-only effect; inactive = flat fitted curve, though single readings scatter.

These molecules were tested on CP217 (assay: qHTS profiling for inhibitors of Plasmodium falciparum proliferation (AID 504749;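 note: 0% = DMSO vehicle and full inhibition = artemisinin control; nearly all actives have a fitted effect of over 60% in size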)). Conditions: P. falciparum in erythrocytes, SYBR Green DNA, 72 h; series mostly up to 28.7 µM; activity, negative = inhibition: at the top concentration.
Method in brief: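 Each compound contacts P. falciparum-infected red blood cells for 72 h at 37 C; lysis buffer (Tris, EDTA, saponin, Triton X, SYBR Green I) is added and fluorescence measured next morning; values normalized to controls.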

| SMILES | activity, negative = inhibition |
| --- | --- |
| COc1cc(S(C)=O)ccc1-c1nc2ncccc2[nH]1 (stereo not given) | 0.856% |
| CCOc1ccc(S(=O)(=O)O)c2cccnc12 | 0.413% |
| NC(=S)NS(=O)(=O)c1ccc(N)cc1 | 1.09% |
| C[C@]12CC[C@@H]3c4ccc(OC(=O)c5ccccc5)cc4CC[C@H]3[C@@H]1CC[C@@H]2O | 8.12% |
| CC(CCc1ccc(O)cc1)NCC(O)c1ccc(O)cc1 (stereo not given) | 0.277% |
| FC(F)(F)C(F)(F)C(F)(F)C(F)(F)C(F)(F)C(F)(F)F | -3.25% |
| CN(C)CCOc1ccc(/C(=C(/CCCl)c2ccccc2)c2ccccc2)cc1 | -21.9% |
| CNC(=O)OCc1cccc(COC(=O)NC)n1 | 3.74% |
| NCC[C@H](O)C(=O)N[C@@H]1C[C@H](N)[C@@H](O[C@H]2O[C@H](CN)[C@@H](O)[C@H](O)[C@H]2O)[C@H](O)[C@H]1O[C@H]1O[C@H](CO)[C@@H](O)[C@H](N)[C@H]1O | 7.6% |
| NC(N)=O | 8.23% |
| CC1CCCCN1CCCOC(=O)c1ccccc1 (stereo not given) | -0.523% |
| COC(=O)CCC[N+](C)(C)C | 1.06% |
| COC(=O)CC[C@H](N)C(=O)O | 0.0876% |
| O=C(OCc1ccccc1)c1ccc(O)cc1 | -0.318% |
| CC(C)(CO)[C@@H](O)C(=O)NCCC(=O)NCCSSCCNC(=O)CCNC(=O)[C@H](O)C(C)(C)CO | 10% |
| COC(=O)c1ccccc1O | 0.233% |
| OC[C@H]1O[C@@](CO)(O[C@H]2O[C@H](CO)[C@@H](O)[C@H](O)[C@H]2O)[C@@H](O)[C@@H]1O | -6.15% |
| Nc1nccs1 | 4.07% |
| c1ccc2ccccc2c1 | -0.307% |
| O=S(=O)(O)CCCS(=O)(=O)O | -8.34% |

| SMILES | activity, negative = inhibition |
| --- | --- |
| O=C1c2ccccc2C(=O)c2c1ccc(O)c2O | 11.9% |
| O=C(NNCNNC(=O)c1ccncc1)c1ccncc1 | 4.44% |
| [O]=[Bi][O]C(=O)[O][Bi]=[O] | 6.46% |
| C=CCN1CCCC1CNC(=O)c1cc(S(N)(=O)=O)cc(OC)c1OC (stereo not given) | -1.27% |
| CC(C)[C@H](N)C(=O)OCC(CO)OCn1cnc2c(=O)[nH]c(N)nc21 (stereo not given in full) | 2.61% |
| CCCCCCCCCCCCCCCCCC(=O)OC[C@@H](O)[C@H]1OC[C@H](O)[C@H]1O | -2.48% |
| CC(=O)[C@H]1CC[C@H]2[C@@H]3C=CC4=CC(=O)CC[C@@]4(C)[C@H]3CC[C@]12C | -9.84% [at 12.8 µM] |
| CCCC(=O)O | 3.67% |
| CC1(C)S[C@@H]2[C@H](NC(=O)C3(N)CCCCC3)C(=O)N2[C@H]1C(=O)O | 1.56% |
| CCCCCCCCCCCC(=O)OCC(O)CO (stereo not given) | 2.71% |
| CCOc1ccc(NC(=S)Nc2ccc(OCC)cc2)cc1 | -0.562% |
| C[C@H](CCC(=O)O)[C@H]1CC[C@H]2[C@@H]3CC[C@@H]4C[C@H](O)CC[C@]4(C)[C@H]3C[C@H](O)[C@]12C | 4.66% |
| CC(C)(COP(=O)(O)OP(=O)(O)OC[C@H]1O[C@@H](n2cnc3c(N)ncnc32)[C@H](O)[C@@H]1OP(=O)(O)O)C(O)C(=O)NCCC(=O)NCCS (stereo not given in full) | -6.27% |
| O=C(CCCCCCCCCCCCC1CCCC1)Nc1ccc(S(=O)(=O)c2ccc(NC(=O)CCCCCCCCCCCCC3CCCC3)cc2)cc1 | 0.887% |
| Nc1nc(=O)n([C@@H]2CS[C@H](CO)O2)cc1F | 0.843% |
| O=C(O)CCC/C=C\C[C@@H]1[C@@H](/C=C/[C@@H](O)COc2cccc(C(F)(F)F)c2)[C@H](O)C[C@@H]1O | -10.8% |
| Cc1c(Cl)cccc1Nc1ncccc1C(=O)O | -2.3% |
| CC(C)=CCC/C(C)=C/CC/C(C)=C/CC/C=C(\C)CC/C=C(\C)CCC=C(C)C | 0.61% |
| CC(=O)Nc1ccc(OC(C)=O)cc1 | -2.39% |
| CC(=O)N[C@@H]1C(O[C@H]2O[C@H](C(=O)O)C(O)[C@H](O)[C@H]2O)[C@H](O)[C@@H](CO)O[C@H]1O[C@@H]1C(C(=O)O)O[C@@H](O[C@H]2[C@H](O)[C@@H](CO)OC(O)[C@@H]2NC(C)=O)[C@H](O)[C@H]1O (stereo not given in full) | 5.82% |
